# Biological target: T1, Tyrosyl-tRNA synthetase, putative (Trypanosoma cruzi (strain CL Brener)) (UniProt Q4DSP6)
# T1 sequence (whole entry): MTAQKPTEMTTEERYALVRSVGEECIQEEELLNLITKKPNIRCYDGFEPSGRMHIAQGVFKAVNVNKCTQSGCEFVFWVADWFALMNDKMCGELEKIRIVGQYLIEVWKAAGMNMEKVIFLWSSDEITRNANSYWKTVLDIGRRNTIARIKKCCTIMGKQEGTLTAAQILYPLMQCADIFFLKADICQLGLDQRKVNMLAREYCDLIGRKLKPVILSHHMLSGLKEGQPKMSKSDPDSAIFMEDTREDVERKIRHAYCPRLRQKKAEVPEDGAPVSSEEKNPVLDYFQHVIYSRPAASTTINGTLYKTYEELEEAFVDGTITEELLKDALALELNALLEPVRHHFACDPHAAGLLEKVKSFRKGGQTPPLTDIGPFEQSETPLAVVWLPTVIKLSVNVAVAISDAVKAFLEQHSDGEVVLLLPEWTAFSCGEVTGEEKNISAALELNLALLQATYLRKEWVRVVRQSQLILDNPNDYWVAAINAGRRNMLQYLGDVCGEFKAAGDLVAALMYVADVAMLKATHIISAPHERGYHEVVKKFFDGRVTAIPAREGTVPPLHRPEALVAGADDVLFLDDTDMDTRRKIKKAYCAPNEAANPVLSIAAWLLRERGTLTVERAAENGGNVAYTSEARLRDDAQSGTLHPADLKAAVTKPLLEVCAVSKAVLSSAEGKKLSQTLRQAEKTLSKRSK
# Assay: Trypanosoma cruzi tyrosyl tRNA synthetase (TcYRS) _High Tyrosine SOP
# Type: functional
# Set-up: scale not given: in the data most compounds retested in dose-response had high values
# Details: 30 µM
row,Structure (SMILES),Percent Effect [%]
1,CCN(CC1CN(CCc2ccccn2)CCO1)c1cccnn1 (stereo not given),0.546
2,O=C(NCc1ccc(-n2cncn2)nc1)c1ccoc1,4.43
3,Cc1ccsc1C(=O)N1CC(C(=O)N2CCOCC2)C2(CCOCC2)C1 (stereo not given),-4.23
4,Cn1ncc2c(=O)[nH]c(CN3CCCC3CC3CCCCC3)nc21 (stereo not given),6.4
5,CCN1C[C@H]2CCN(C(C)=O)CC[C@H]2S1(=O)=O,0
6,COc1ccc(-c2nc(CN3CCOCS3(=O)=O)c(C)o2)cc1,2.73
7,Cn1nc(C2CN(C(=O)c3cscn3)C2)c2nccnc21,6.45
8,c1coc(CN2CCCC3(COCCN(Cc4c[nH]nn4)C3)C2)c1 (stereo not given),7.29
9,COCCO[C@@H]1C[C@H]2CN(C(=O)c3cnccn3)CCN2C1,0
10,CC(=O)N1CCC(C(=O)c2cc(C)cnc2N)CC1,4.25
11,Cc1ccc(C(=O)N(C)Cc2cc(Br)cs2)c(=O)[nH]1,5.32
12,Cc1nc(C)n(CC2CN(CCc3ccncc3)CCO2)n1 (stereo not given),4.3
13,CN(CC(N)=O)S(=O)(=O)c1ccc(F)cc1Cl,13.5
14,CC(=O)NCC1CCN(CC2CCOc3ccccc3C2)CC1 (stereo not given),4.21
15,Cc1nn(-c2ccccc2)nc1C(=O)N1CCCC1c1cnn(C)c1 (stereo not given),2.97
16,CCC1=N[C@@]2(CC[C@@H]3CN(CC4CC4)C[C@@H]32)C(=O)N1C,0
17,Cc1cccc2c1OCCC2NCc1c(C)nn(C)c1N(C)C (stereo not given),1.47
18,Cc1ccc(CN2C[C@@H]3COC[C@@H](NS(C)(=O)=O)[C@@H]3C2)o1,1.04
19,CN(Cc1ccc(Cl)s1)C(=O)NCc1nnc2n1CCC2,6.4
20,Cn1cnc(S(=O)(=O)N2CCN(Cc3ccco3)CC2)c1Cl,-17.9

row,Structure (SMILES),Percent Effect [%]
1,CN(Cc1nc(-c2ccco2)no1)C1CCCN(c2cccnn2)C1 (stereo not given),6.4
2,CC(C)(O)CN1CCN(C(=O)c2sccc2C2CC2)CC1,3.12
3,COc1ccccc1NC(=O)NCC(O)(c1ccccc1)C1CC1 (stereo not given),0
4,O=C(c1cccnc1)N1CCCC2(CCN(c3ccsc3)C2=O)C1 (stereo not given),-7.41
5,CC(O)CN1CCN(Cc2csc(-c3ncccn3)n2)CC1 (stereo not given),5.32
6,O=C(c1ccc(O)c(Cl)c1)N1CCC(c2n[nH]c(C3CC3)n2)CC1,1.04
7,Cn1cnc(S(=O)(=O)NCCCN2CCCCCC2)c1Cl,5.42
8,CCOC(=O)CCNC(=O)N1CCN(c2nc3ccccc3n2C)CC1,2.12
9,CC(=O)N1CCCCC1c1nc(N)ncc1-c1ccccc1 (stereo not given),6.38
10,Cc1nn(C)c(C)c1-c1cncc(C2CCN(S(C)(=O)=O)CC2)n1,3.19
11,Cc1nn(C)c(N2CCOCC2)c1CNCc1ccnc(N(C)C)c1,3.81
12,O=C(C1CCC1)N1CCN(Cc2ccsc2)[C@H]2CS(=O)(=O)C[C@H]21,2.15
13,CSC(C)C(=O)N1CCCN(Cc2cscn2)CC1 (stereo not given),4.41
14,CN(Cc1cccc(F)c1)C1CCN(CCc2ccccn2)CC1,3.96
15,CNC(=O)[C@H]1CCS(=O)(=O)[C@@H]2CN(Cc3ccc(OC)cc3)C[C@H]12,82.2
16,O=C(NCC1CC1)[C@@H]1CCO[C@@H]2CCN(Cc3ccco3)C[C@H]21,-3.12
17,Cc1ccsc1C(=O)N1CC(C(=O)NCC2CC2)C2(CCOCC2)C1 (stereo not given),0
18,CCN(c1ccc(C(=O)N2CCCC2)cc1)S(=O)(=O)CC,1.05
19,Cc1nc(CN2CCC3(CCCN(Cc4cnn(C)c4)C3)C2=O)cs1 (stereo not given),3.12
20,CC(NC(=O)CNCCn1cccn1)c1ccc2c(c1)OCCO2 (stereo not given),8.74
